Several values for one entry are separate records, joined by “and”; a condition that tells them apart may be missing. Equal entries are not always repeated. In all, about 5,500 compounds went through this assay and about 2,000 (36%) were called active. Inconclusive results (about 18%) are left out. Cut-off read from the data, not from the text of the source: active = normalized growth mostly below about 0.91 (no sharp cut-off); inconclusive = no clear call, values can overlap the other calls; inactive = mostly above about 0.92. Some of the results follow.
Test: chemical genetic growth profiling, strain panel (AID 1159580);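 note: tested at 20 µM; growth read once vehicle control cultures reached saturation at 30 °C; 1 = growth at the plate median or of vehicle wells; lower values mean less growth of the strain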
Conditions: S. cerevisiae deletion strains, growth OD

Measured: normalized growth

O=C1c2cccc(O)c2C(=O)c2c(O)cccc21
active: locus YAL013W, strain DEP1, stronger effect = lower value 0.799 | locus YAL021C, strain ccr4, stronger effect = lower value 0.837 | locus YAL026C, strain drs2, stronger effect = lower value 0.823 | locus YBR009C, strain hhf1, stronger effect = lower value 0.821 | locus YBR021W, strain FUR4, stronger effect = lower value 1.18 [resistant] | locus YBR023C, strain chs3, stronger effect = lower value 0.909 | locus YBR229C, strain ROT2, stronger effect = lower value 0.898 | locus YBR231C, strain swc5, stronger effect = lower value 0.733 | locus YBR279W, strain paf1, stronger effect = lower value 0.905 | locus YCL016C, strain dcc1, stronger effect = lower value 0.77 | locus YCL029C, strain bik1, stronger effect = lower value 0.808 | locus YDL005C, strain med2, stronger effect = lower value 0.167 | locus YDL035C, strain GPR1, stronger effect = lower value 0.703 | locus YDL074C, strain BRE1, stronger effect = lower value 0.658 | locus YDL101C, strain DUN1, stronger effect = lower value 0.616 | locus YDL185W, strain tfp1, stronger effect = lower value 0.789 | locus YDL192W, strain arf1, stronger effect = lower value 0.628 | locus YDR069C, strain doa4, stronger effect = lower value 0.768 | locus YDR101C, strain arx1, stronger effect = lower value 0.745 | locus YDR137W, strain rgp1, stronger effect = lower value 0.268 | locus YDR150W, strain NUM1, stronger effect = lower value 0.861 | locus YDR159W, strain sac3, stronger effect = lower value 0.705 | locus YDR162C, strain NBP2, stronger effect = lower value 0.344 | locus YDR195W, strain ref2 1.22 [resistant] | locus YDR318W, strain mcm21, stronger effect = lower value 0.772 | locus YDR334W, strain swr1, stronger effect = lower value 0.831 | locus YDR335W, strain msn5, stronger effect = lower value 0.85 | locus YDR388W, stronger effect = lower value 0.728 | locus YDR392W, strain spt3, stronger effect = lower value 0.64 | locus YDR502C, strain sam2, stronger effect = lower value 0.673 | locus YEL003W, strain gim4, stronger effect = lower value 0.834 | locus YEL061C, strain CIN8, stronger effect = lower value 0.747 | locus YER015W, strain faa2, stronger effect = lower value 0.911 | locus YER016W, strain bim1, stronger effect = lower value 0.864 | locus YER110C, stronger effect = lower value 0.885 | locus YER155C, strain BEM2 (second series), stronger effect = lower value 0.806 | locus YER155C, strain BEM2, stronger effect = lower value 0.835 | locus YER167W, strain BCK2, stronger effect = lower value 0.77 | locus YFR010W, strain ubp6, stronger effect = lower value 0.862 | locus YGL078C, strain dbp3, stronger effect = lower value 0.874 | locus YGL086W, strain mad1, stronger effect = lower value 0.781 | locus YGL167C, strain pmr1, stronger effect = lower value 0.612 | locus YGL240W, strain doc1, stronger effect = lower value 0.886 | locus YGL248W, strain PDE1, stronger effect = lower value 0.685 | locus YGL253W, strain hxk2, stronger effect = lower value 0.79 | locus YGR078C, strain PAC10, stronger effect = lower value 0.669 | locus YGR135W, strain pre9, stronger effect = lower value 0.698 | locus YGR252W, strain gcn5, stronger effect = lower value 0.625 | locus YHR013C, strain ard1, stronger effect = lower value 0.701 | locus YHR027C, strain rpn1, stronger effect = lower value 0.81 | locus YHR079C, strain IRE1 (second series), stronger effect = lower value 0.915 | locus YHR129C, strain ARP1, stronger effect = lower value 0.777 | locus YHR142W, strain chs7, stronger effect = lower value 0.857 | locus YHR200W, strain rpn10, stronger effect = lower value 0.732 | locus YIL066C, strain RNR3, stronger effect = lower value 0.59 | locus YIL125W, strain kgd1, stronger effect = lower value 0.872 | locus YIR030C, strain dcg1, stronger effect = lower value 0.896 | locus YJL095W, strain BCK1 (second series), stronger effect = lower value 0.878 | locus YJL095W, strain BCK1, stronger effect = lower value 0.379 and 0.881 | locus YJL115W, strain asf1, stronger effect = lower value 0.819 | locus YJL164C, strain tpk1, stronger effect = lower value 0.833 | locus YJL166W, strain qcr8, stronger effect = lower value 0.812 | locus YJL168C, strain set2, stronger effect = lower value 0.927 | locus YJL187C, strain SWE1 (second series), stronger effect = lower value 0.611 | locus YJL187C, strain SWE1, stronger effect = lower value 0.914 | locus YJR043C, strain POL32, stronger effect = lower value 0.767 | locus YJR066W, strain TOR1, stronger effect = lower value 0.796 | locus YKL009W, strain mrt4, stronger effect = lower value 0.844 | locus YKL160W, strain elf1, stronger effect = lower value 0.835 | locus YKL190W, strain CNB1, stronger effect = lower value 0.697 | locus YKR001C, strain vps1, stronger effect = lower value 0.405 | locus YLR027C, strain aat2, stronger effect = lower value 0.878 | locus YLR039C, strain RIC1, stronger effect = lower value 0.178 | locus YLR058C, strain SHM2, stronger effect = lower value 0.684 | locus YLR221C, strain rsa3, stronger effect = lower value 0.856 | locus YLR258W, strain gsy2, stronger effect = lower value 0.909 | locus YLR262C, strain YPT6 (second series), stronger effect = lower value 0.406 | locus YLR262C, strain YPT6, stronger effect = lower value 0.24 | locus YLR268W, strain sec22, stronger effect = lower value 0.606 | locus YLR320W, strain mms22, stronger effect = lower value 0.435 | locus YLR330W, strain CHS5, stronger effect = lower value 0.688 | locus YLR371W, strain rom2, stronger effect = lower value 0.789 | locus YLR418C, strain cdc73, stronger effect = lower value 0.401 | locus YML016C, strain PPZ1, stronger effect = lower value 0.82 | locus YML032C, strain rad52, stronger effect = lower value 0.291 | locus YML120C, strain ndi1, stronger effect = lower value 0.866 | locus YML124C, strain tub3, stronger effect = lower value 0.802 | locus YMR058W, strain fet3, stronger effect = lower value 0.747 | locus YMR078C, strain ctf18, stronger effect = lower value 0.841 | locus YMR223W, strain ubp8, stronger effect = lower value 0.668 | locus YMR231W, strain pep5, stronger effect = lower value 0.882 | locus YMR263W, strain SAP30, stronger effect = lower value 0.756 | locus YNL067W, strain RPL9B, stronger effect = lower value 0.699 | locus YNL071W, strain lat1, stronger effect = lower value 0.831 | locus YNL128W, strain TEP1, stronger effect = lower value 0.638 | locus YNL153C, strain GIM3, stronger effect = lower value 0.568 | locus YNL209W, strain ssb2, stronger effect = lower value 0.879 | locus YNL233W, strain BNI4, stronger effect = lower value 0.729 | locus YNL248C, strain rpa49, stronger effect = lower value 0.55 | locus YNL250W, strain rad50, stronger effect = lower value 0.463 | locus YNL271C, strain bni1, stronger effect = lower value 0.847 | locus YNL298W, strain CLA4, stronger effect = lower value 0.823 | locus YNL307C, strain MCK1, stronger effect = lower value 0.669 | locus YNL322C, strain KRE1, stronger effect = lower value 0.803 | locus YNR052C, strain pop2, stronger effect = lower value 0.59 | locus YOL147C, strain pex11, stronger effect = lower value 0.749 | locus YOR001W, strain rrp6, stronger effect = lower value 0.855 | locus YOR061W, strain CKA2, stronger effect = lower value 0.847 | locus YOR069W, strain VPS5, stronger effect = lower value 0.79 | locus YOR070C, strain gyp1, stronger effect = lower value 0.874 | locus YOR083W, strain WHI5, stronger effect = lower value 0.793 | locus YOR106W, strain vam3, stronger effect = lower value 0.577 | locus YOR136W, strain idh2, stronger effect = lower value 0.845 | locus YOR144C, strain elg1, stronger effect = lower value 0.886 | locus YOR184W, strain ser1, stronger effect = lower value 0.375 | locus YOR270C, strain vph1, stronger effect = lower value 0.364 | locus YOR290C, strain snf2, stronger effect = lower value 0.796 | locus YPL051W, strain arl3, stronger effect = lower value 0.737 | locus YPL106C, strain sse1, stronger effect = lower value 0.705 | locus YPL240C, strain hsp82, stronger effect = lower value 0.909 | locus YPL241C, strain CIN2, stronger effect = lower value 0.847 | locus YPR163C, strain tif3, stronger effect = lower value 0.775 | locus YPR167C, strain met16, stronger effect = lower value 0.851 | strain wtn01, stronger effect = lower value 0.752
inactive: locus YAL030W, strain snc1, stronger effect = lower value 0.935 | locus YBL061C, strain skt5, stronger effect = lower value 0.929 | locus YBR171W, strain sec66, stronger effect = lower value 0.939 | locus YCL011C, strain gbp2, stronger effect = lower value 0.928 | locus YCL061C, strain MRC1, stronger effect = lower value 0.928 | locus YCL069W, strain vba3, stronger effect = lower value 0.951 | locus YCR088W, strain abp1, stronger effect = lower value 0.97 | locus YDL040C, strain nat1, stronger effect = lower value 0.952 | locus YDR001C, strain nth1, stronger effect = lower value 0.977 | locus YDR297W, strain sur2, stronger effect = lower value 0.949 | locus YEL037C, strain rad23, stronger effect = lower value 0.936 | locus YEL061C, strain CIN8 (second series), stronger effect = lower value 0.957 | locus YER111C, strain swi4, stronger effect = lower value 0.956 | locus YGL173C, strain kem1, stronger effect = lower value 0.947 | locus YGL227W, strain vid30, stronger effect = lower value 0.994 | locus YHR079C, strain IRE1, stronger effect = lower value 0.899 | locus YHR094C, strain hxt1, stronger effect = lower value 0.95 | locus YIL073C, strain SPO22, stronger effect = lower value 0.764 | locus YJL092W, strain hpr5, stronger effect = lower value 0.946 | locus YJL129C, strain trk1, stronger effect = lower value 1.02 | locus YJL134W, strain LCB3, stronger effect = lower value 0.951 | locus YJL154C, strain vps35, stronger effect = lower value 0.955 | locus YKL068W, stronger effect = lower value 0.967 | locus YKL085W, strain MDH1 (second series), stronger effect = lower value 0.944 | locus YKL085W, strain MDH1, stronger effect = lower value 0.944 | locus YKR026C, strain gcn3, stronger effect = lower value 0.97 | locus YKR091W, strain srl3, stronger effect = lower value 0.97 | locus YLL001W, strain dnm1, stronger effect = lower value 0.903 | locus YLL026W, stronger effect = lower value 0.941 | locus YLL041C, strain sdh2, stronger effect = lower value 0.953 | locus YLR102C, strain apc9, stronger effect = lower value 0.961 | locus YLR113W, strain HOG1, stronger effect = lower value 1 | locus YLR342W, strain FKS1 (second series), stronger effect = lower value 0.923 | locus YLR342W, strain FKS1, stronger effect = lower value 0.975 | locus YLR357W, strain rsc2, stronger effect = lower value 0.995 | locus YLR384C, strain iki3, stronger effect = lower value 0.936 | locus YMR125W, strain sto1, stronger effect = lower value 0.959 | locus YMR129W, stronger effect = lower value 0.972 | locus YMR205C, strain PFK2, stronger effect = lower value 0.96 | locus YMR307W, strain GAS1, stronger effect = lower value 0.677 | locus YNL183C, strain NPR1, stronger effect = lower value 0.836 | locus YNL322C, strain KRE1 (second series), stronger effect = lower value 0.965 | locus YNR049C, strain mso1, stronger effect = lower value 0.942 | locus YOL012C, strain htz1 0.695 | locus YOR080W, strain dia2, stronger effect = lower value 0.948 | locus YOR231W, strain MKK1, stronger effect = lower value 0.895 | locus YOR265W, strain rbl2, stronger effect = lower value 0.935 | locus YOR316C, strain cot1, stronger effect = lower value 0.941 | locus YPL078C, strain atp4, stronger effect = lower value 0.897 | locus YPL256C, strain CLN2, stronger effect = lower value 0.996 | locus YPR119W, strain clb2, stronger effect = lower value 0.931 | locus YPR141C, strain kar3, stronger effect = lower value 0.966
0.74 (active) and 0.875 (inactive): locus YHR030C, strain SLT2, stronger effect = lower value

— PubChem BioAssay AID1159580 (chemical genetic matrix, 2015)
